From PubChem BioAssay (NCI)
Where “and” joins values, the source holds several entries; their conditions need not be identical. Identical values can stand only once. About 83,000 compounds went through this panel and 20% of them were active in at least one assay; those are over-represented in the sample as a whole.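 Plates (96-well) were seeded with cells, treated with compound at one concentration, and incubated for 48 hours before percent growth was determined.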 Calls of active or inactive are those of the source. Rule for the calls: active = growth percent below 10; inactive = the rest.

Tested on: UACC-62 melanoma
Assay: NCI-60 one-dose screen, 48 h (100 = growth as untreated, 0 = no growth, -100 = all killed)
Conditions: 10 µM unless noted

| SMILES | growth |
| --- | --- |
| COc1cc2c(c(OC)c1OC)-c1ccc(OC)c(=O)cc1[C@@H](NC(C)=O)CC2 | 36.9% (inactive) and 40.9% (inactive) and 19.1% (inactive) |
| N#CCCOc1ccccc1 | 127% (inactive) |
| COc1ccc(/C(C#N)=C/c2ccccn2)cc1 | 93.8% (inactive) and 114% (inactive) |
| CCN(CC)C(=S)SSC(=S)N(CC)CC | 69.6% (inactive) and 105% (inactive) |
| Nc1ccc(N=Nc2ccc(S(=O)(=O)O)cc2)cc1S(=O)(=O)O | 104% (inactive) and 94.8% (inactive) |
| O=C1OC2(c3ccccc31)c1ccc(O)c(O)c1Oc1c2ccc(O)c1O | 108% (inactive) and 102% (inactive) |
| O=S(=O)(Nc1ccccc1)C1CCCCC1 | 92.6% (inactive) and 105% (inactive) |
| CCNC(=O)Nc1ccc(-c2nc3c(c(N4CCOC[C@@H]4C)n2)CCN(C2COC2)C3)cc1 | 9.26% (active) and -20.5% (active) |
| CC(C)Cc1ccc(C(C)C(=O)NCc2ccc(Cn3c(=O)sn(CCCCl)c3=O)cc2)cc1 (stereo unspecified) | 92.6% (inactive) and -68.6% (active) |
| OCc1ccccn1 | 103% (inactive) |
| CCCCCCCCCCCCCCCc1cc(O)ccc1N | 84.3% (inactive) |
| Cc1ccc2nc3c(nc2c1)-c1cccc2cccc-3c12 | 79.6% (inactive) |
| O=[N+]([O-])c1ccc(/C=N\NC(=S)Nc2ccc(F)cc2)cc1 | 104% (inactive) and 91% (inactive) |
| CCN(CC)C(=O)c1cccnc1 | 105% (inactive) |
| CN1CCN(CCC=C2c3ccccc3Sc3ccc(S(=O)(=O)N(C)C)cc32)CC1 | -42.7% (active) |
| Oc1nc(NCCc2ccccc2)sc1/C=C1\C=Nc2ncccc21 | -1.3% (active) and -1.44% (active) |
| COc1cc2nc(N3CCN(C(=O)C4COc5ccccc5O4)CC3)nc(N)c2cc1OC (stereo unspecified) | 102% (inactive) and 101% (inactive) and 103% (inactive) |

| SMILES | growth |
| --- | --- |
| c1ccc2cc(C[n+]3ccn(Cc4ccc5ccccc5n4)c3)ccc2c1 | -1.09% (active) and 10.6% (inactive) |
| COc1ccc(Cn2c(NCCN=C(N)N)nc(=O)n(Cc3ccc(F)cc3)c2=O)cc1 | 112% (inactive) and 98.4% (inactive) |
| O=C(N/N=C/c1cccc2ccccc12)C1CC1 | 92.3% (inactive) and 99.8% (inactive) |
| CC(C)CNC(=O)c1ccccc1C(=O)NC1(C(=O)NCC(C)C)CCCC1 | 103% (inactive) and 107% (inactive) |
| CN(C)c1ccc(C(Cc2ccc3ccccc3n2)Cc2ccc3ccccc3n2)cc1 | 44.5% (inactive) and 73% (inactive) |
| Cc1ccc(S(=O)(=O)Nc2ccc3cc([N+](=O)[O-])ccc3c2[N+](=O)[O-])cc1 | 44% (inactive) and 69.1% (inactive) |
| NS(=O)(=O)c1cc2c(cc1Cl)NC(C(Cl)Cl)NS2(=O)=O (stereo unspecified) | 103% (inactive) |
| Nc1ccccc1Nc1ccccc1 | 98.8% (inactive) and 99.3% (inactive) |
| c1ccc2c(CC3=NCCN3)cccc2c1 | 108% (inactive) and 106% (inactive) |
| Clc1ccc(NC(Nc2ccc(Cl)cc2)C(Cl)(Cl)Cl)cc1 | 9.46% (active) and 62.8% (inactive) |
| CCOc1ccc2c(S(=O)(=O)O)cccc2c1[N+](=O)[O-] | 101% (inactive) and 110% (inactive) |
| CCN(CC)CCCC(C)N(Cc1ccccc1)CC(O)c1ccc(Cl)cc1 (stereo unspecified) | 95.8% (inactive) and 106% (inactive) |
| Nc1nc2ncc(CNc3ccc(C(=O)N[C@@H](CCc4nn[nH]n4)C(=O)O)cc3)nc2c(=O)[nH]1 | 97.3% (inactive) and 94.5% (inactive) |
| Oc1c(Cl)cc(Cl)cc1Sc1cc(Cl)cc(Cl)c1O | 19.1% (inactive) and -29% (active) and 50.2% (inactive) |
| O=S1(=O)CC(Br)C(Br)C1 (stereo unspecified) | 86.5% (inactive) and 93.4% (inactive) |
| CN(C)c1ccc2nc3ccc(N)cc3[n+](-c3ccccc3)c2c1 | 17% (inactive) and 13.4% (inactive) |

Tested on: LOX IMVI melanoma
Assay: as above
Conditions: 10 µM unless noted

| SMILES | growth |
| --- | --- |
| COc1cc2c(c(OC)c1OC)-c1ccc(OC)c(=O)cc1[C@@H](NC(C)=O)CC2 | 15.7% (inactive) and 18.9% (inactive) and 26.5% (inactive) |
| CCN(CC)CCCC(CNc1ccnc2cc(Cl)ccc12)c1ccc(Cl)cc1 (stereo unspecified) | -85.5% (active) and -13% (active) |
| N#CCCOc1ccccc1 | 102% (inactive) |
| COc1ccc(/C(C#N)=C/c2ccccn2)cc1 | 99.7% (inactive) and 115% (inactive) |
| CCN(CC)C(=S)SSC(=S)N(CC)CC | 53% (inactive) and 98.4% (inactive) |
| Nc1ccc(N=Nc2ccc(S(=O)(=O)O)cc2)cc1S(=O)(=O)O | 93.7% (inactive) and 92.1% (inactive) |
| CCN(CC)CCOc1ccc2c(c1)C(=O)c1cc(OCCN(CC)CC)ccc1-2 | 52.3% (inactive) and 37.3% (inactive) |
| O=C1OC2(c3ccccc31)c1ccc(O)c(O)c1Oc1c2ccc(O)c1O | 90.7% (inactive) and 103% (inactive) |
| O=S(=O)(Nc1ccccc1)C1CCCCC1 | 109% (inactive) and 95.5% (inactive) |
| CCNC(=O)Nc1ccc(-c2nc3c(c(N4CCOC[C@@H]4C)n2)CCN(C2COC2)C3)cc1 | 33.9% (inactive) and 1.39% (active) |
| CC(C)Cc1ccc(C(C)C(=O)NCc2ccc(Cn3c(=O)sn(CCCCl)c3=O)cc2)cc1 (stereo unspecified) | 90.7% (inactive) and -93.1% (active) |
| OCc1ccccn1 | 102% (inactive) |
| Nc1ncnc2c1ncn2C1CC(O)C(CO)O1 (stereo unspecified) | 103% (inactive) and 105% (inactive) |
| CCCCCCCCCCCCCCCc1cc(O)ccc1N | 34.5% (inactive) and -35.1% (active) |
| Cc1ccc2nc3c(nc2c1)-c1cccc2cccc-3c12 | 82.6% (inactive) |
| O=[N+]([O-])c1ccc(/C=N\NC(=S)Nc2ccc(F)cc2)cc1 | 88.9% (inactive) |
| CCN(CC)C(=O)c1cccnc1 | 100% (inactive) |
| CN1CCN(CCC=C2c3ccccc3Sc3ccc(S(=O)(=O)N(C)C)cc32)CC1 | 15.9% (inactive) and 40.7% (inactive) |
| Oc1nc(NCCc2ccccc2)sc1/C=C1\C=Nc2ncccc21 | 8.25% (active) and 16.3% (inactive) |

| SMILES | growth |
| --- | --- |
| COc1cc2nc(N3CCN(C(=O)C4COc5ccccc5O4)CC3)nc(N)c2cc1OC (stereo unspecified) | 88% (inactive) and 94.2% (inactive) and 98.7% (inactive) |
| c1ccc2cc(C[n+]3ccn(Cc4ccc5ccccc5n4)c3)ccc2c1 | -30.6% (active) and 20.1% (inactive) |
| COc1ccc(Cn2c(NCCN=C(N)N)nc(=O)n(Cc3ccc(F)cc3)c2=O)cc1 | 96.2% (inactive) |
| O=C(N/N=C/c1cccc2ccccc12)C1CC1 | 91.8% (inactive) |
| CC(C)CNC(=O)c1ccccc1C(=O)NC1(C(=O)NCC(C)C)CCCC1 | 90.4% (inactive) and 101% (inactive) |
| Cn1c(=O)n(-c2ccc(C(C)(C)C#N)cc2)c2c3cc(-c4cnc5ccccc5c4)ccc3ncc21 | 1.14% (active) and 2.87% (active) |
| CN(C)c1ccc(C(Cc2ccc3ccccc3n2)Cc2ccc3ccccc3n2)cc1 | 31.3% (inactive) and 81.8% (inactive) |
| Cc1ccc(S(=O)(=O)Nc2ccc3cc([N+](=O)[O-])ccc3c2[N+](=O)[O-])cc1 | 82% (inactive) and 97.3% (inactive) |
| NS(=O)(=O)c1cc2c(cc1Cl)NC(C(Cl)Cl)NS2(=O)=O (stereo unspecified) | 98.6% (inactive) and 99.9% (inactive) |
| Nc1ccccc1Nc1ccccc1 | 85.1% (inactive) and 87% (inactive) |
| c1ccc2c(CC3=NCCN3)cccc2c1 | 91.9% (inactive) and 99.4% (inactive) |
| Clc1ccc(NC(Nc2ccc(Cl)cc2)C(Cl)(Cl)Cl)cc1 | 74.5% (inactive) |
| CCOc1ccc2c(S(=O)(=O)O)cccc2c1[N+](=O)[O-] | 105% (inactive) and 102% (inactive) |
| CCN(CC)CCCC(C)N(Cc1ccccc1)CC(O)c1ccc(Cl)cc1 (stereo unspecified) | 99.7% (inactive) and 97.5% (inactive) |
| Cn1cnc([N+](=O)[O-])c1Sc1ncnc2nc[nH]c12 | 22.4% (inactive) and 22.5% (inactive) |
| Nc1nc2ncc(CNc3ccc(C(=O)N[C@@H](CCc4nn[nH]n4)C(=O)O)cc3)nc2c(=O)[nH]1 | 99.5% (inactive) and 98.7% (inactive) |
| Oc1c(Cl)cc(Cl)cc1Sc1cc(Cl)cc(Cl)c1O | 80.7% (inactive) and 41.3% (inactive) and 96% (inactive) |
| O=S1(=O)CC(Br)C(Br)C1 (stereo unspecified) | 81.3% (inactive) and 38.4% (inactive) |
| CN(C)c1ccc2nc3ccc(N)cc3[n+](-c3ccccc3)c2c1 | 28% (inactive) and 6.03% (active) |
